About 83,000 compounds went through this panel and 20% of them were active in at least one assay; those are over-represented in the sample as a whole.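 Method: cells in 96-well plates; compound added at one concentration; 48 h incubation; percent growth measured; values under 10 scored active.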 Active and inactive are the calls of the source.
Columns and labels:
Assay in all cases: NCI-60 one-dose screen, 48 h (100 = growth as untreated, 0 = no growth, -100 = all killed)
Conditions in all cases: 10 µM unless noted
T-47D breast = test system: T-47D breast
BT-549 breast = test system: BT-549 breast
MDA-MB-435 melanoma = test system: MDA-MB-435 melanoma
SW-620 colon = test system: SW-620 colon
MCF7 breast = test system: MCF7 breast
HCT-116 colon = test system: HCT-116 colon
HCC-2998 colon = test system: HCC-2998 colon
KM12 colon = test system: KM12 colon

| Compound | growth (T-47D breast) | growth (BT-549 breast) | growth (MDA-MB-435 melanoma) | growth (SW-620 colon) | growth (MCF7 breast) | growth (HCT-116 colon) | growth (HCC-2998 colon) | growth (KM12 colon) |
| --- | --- | --- | --- | --- | --- | --- | --- | --- |
| CS(=O)c1nccc(-c2c(-c3ccc(F)c(OCCc4ccc(F)cc4)c3)nc3sccn23)n1 (centres undefined) | -41.9% (active) | 92.8% (inactive) | 99.5% (inactive) | -5.23% (active) | -46.4% (active) | -59.9% (active) | 17.8% (inactive) | 78.3% (inactive) |
| COc1ccc(NC2=C(Cl)C(=O)C(C)=C(C)C2=O)cc1 | -2.17% (active) | 110% (inactive) | 106% (inactive) | 94.3% (inactive) | 75.9% (inactive) | 63.4% (inactive) | 101% (inactive) | 72.3% (inactive) |
| O=C(O)c1ccc(-n2cc(CNc3ccc(F)cc3)c(-c3ccc(C(F)(F)F)cc3)n2)cc1 | 78.2% (inactive) | 103% (inactive) | 80.9% (inactive) | 98.6% (inactive) | 67.8% (inactive) | 83.3% (inactive) | 102% (inactive) | 78.7% (inactive) |
| COc1ccc(-c2nc3cc(Cl)c(Cl)cc3n2CC(=O)N=Nc2c(O)[nH]c3ccc(Cl)cc23)cc1 | -14.4% (active) | 25.8% (inactive) | 16.9% (inactive) | 32.1% (inactive) | 40% (inactive) | 7.71% (active) | 29.8% (inactive) | 59% (inactive) |
| Cc1ccc(S(=O)(=O)N/N=C/c2cn(-c3ccc(F)cc3)nc2-c2ccc(S(C)(=O)=O)cc2)cc1 | 98.5% (inactive) | 105% (inactive) | 100% (inactive) | 103% (inactive) | 95.7% (inactive) | 107% (inactive) | 108% (inactive) | 102% (inactive) |
| Cn1c2ccccc2c2c3c(c4c5ccc(Br)cc5oc4c21)C(=O)N(O)C3=O | 19.5% (inactive) | 64.9% (inactive) | 88.5% (inactive) | 59.3% (inactive) | 19.2% (inactive) | 65.7% (inactive) | 91.8% (inactive) | 92.4% (inactive) |
| c1ccc(-c2n(Cc3ccc4ccccc4c3)c3c4ccccc4c4ccccc4c3[n+]2Cc2ccc3ccccc3c2)cc1 | -41.7% (active) | -69.9% (active) | -85.4% (active) | -75.4% (active) | -75% (active) | -61.6% (active) | -90.8% (active) | -85.5% (active) |
| O=C(CSc1nnc(-c2cccs2)n1-c1ccccc1)Nc1ccc(F)cc1 | 84.7% (inactive) | 99.3% (inactive) | 80.8% (inactive) | 97.2% (inactive) | 91.9% (inactive) | 86.3% (inactive) | 125% (inactive) | 94.1% (inactive) |
| COc1ccc([C@H]2[C@H](O)C(=O)N2c2cc(OC)c(OC)c(OC)c2)cc1 | 70.2% (inactive) | -2.44% (active) | -12.9% (active) | 20.3% (inactive) | 12.4% (inactive) | 0.54% (active) | 16.3% (inactive) | 18.8% (inactive) |
| CCOC(=O)C1=C(C)Nc2nc3ccccc3n2C1c1cccc(Br)c1 (centres undefined) | 88.1% (inactive) | 76.9% (inactive) | 7.44% (active) | 68.2% (inactive) | 38.3% (inactive) | 81.4% (inactive) | 93.1% (inactive) | 65.6% (inactive) |
| NC(=O)N1N=C(c2cc3ccccc3oc2=O)CC1c1cn(-c2ccccc2)nc1-c1ccc(Cl)cc1 (centres undefined) | 25.1% (inactive) | 68.7% (inactive) | 47.4% (inactive) | 35.5% (inactive) | 25.4% (inactive) | 26.7% (inactive) | 57% (inactive) | 34.5% (inactive) |
| CC1(C)CC[C@]2(C(=O)O)CC[C@]3(C)C(=CCC4[C@@]5(C)C[C@@H](O)[C@@H]6OC(c7cccc([N+](=O)[O-])c7)OC[C@@]6(C)C5CC[C@]43C)C2C1 (some centres undefined) | 93.1% (inactive) | 77.3% (inactive) | 85.5% (inactive) | 73.7% (inactive) | 74.4% (inactive) | 49.5% (inactive) | 42% (inactive) | 46.1% (inactive) |
| O=C(CN1C(=O)CSC1=O)Nc1ccc(C(=O)/C=C/c2cc3ccccc3nc2Cl)cc1 | 58.7% (inactive) | 66.1% (inactive) | 25.6% (inactive) | 95.6% (inactive) | 12.5% (inactive) | -45.5% (active) | 82.1% (inactive) | 62.2% (inactive) |
| CNC(=O)c1cc(Oc2ccc3nc(NC(=O)c4ccc(CN5CCCN(C)CC5)c(C(F)(F)F)c4)sc3c2)ccn1 | 7.14% (active) | 83.2% (inactive) | -8.88% (active) | -70.9% (active) | -38.9% (active) | 5.99% (active) | 4.85% (active) | 30.3% (inactive) |
| COc1ccc2c(C3=C(c4c[nH]c5ccccc45)C(=O)N(O)C3=O)coc2c1 | 40.6% (inactive) | 118% (inactive) | 107% (inactive) | 98.6% (inactive) | 44.5% (inactive) | 93.1% (inactive) | 103% (inactive) | 97.6% (inactive) |
| NCCN1CCN(c2nc(-c3ccccc3)nc3nc(-c4ccccc4)oc23)CC1 | -16.2% (active) | 92.5% (inactive) | -77.6% (active) | -55% (active) | -88.3% (active) | -82.2% (active) | -14.4% (active) | -55.4% (active) |
| COc1cc(CNC(=O)Cc2ccccc2[N+](=O)[O-])ccc1OCC(=O)NO | 103% (inactive) | 106% (inactive) | 106% (inactive) | 110% (inactive) | 95.1% (inactive) | 107% (inactive) | 108% (inactive) | 101% (inactive) |
| Oc1ccc(CSc2nnc(-c3ccc(Oc4ccccc4)cc3)o2)c2cccnc12 | 7.85% (active) | 49.8% (inactive) | 29.9% (inactive) | 2.32% (active) | 16% (inactive) | 1.74% (active) | 29.4% (inactive) | 9.88% (active) |
| COc1ccc(-c2nnc(SCc3ccc(O)c4ncccc34)o2)cc1 | 27% (inactive) | 35.7% (inactive) | 24% (inactive) | 17.7% (inactive) | 14.9% (inactive) | 23.1% (inactive) | 45.2% (inactive) | 15.7% (inactive) |
| COc1cc2cc(Oc3ccc(NC(=O)Nc4cc(C(F)(F)F)cc(C(F)(F)F)c4)cc3)c(C)nc2cc1OCCN(C)C | 106% (inactive) | 114% (inactive) | 106% (inactive) | 106% (inactive) | 93% (inactive) | 110% (inactive) | 103% (inactive) | 104% (inactive) |
| COC1=C(c2ccccc2)C(=O)C(OC)=C(c2ccccc2)C1=O | 60.9% (inactive) | 104% (inactive) | 93.7% (inactive) | 98.8% (inactive) | 85.2% (inactive) | 96.3% (inactive) | 94.4% (inactive) | 98.6% (inactive) |
| O=C(CCCCCCN1CC(=O)N2[C@@H](c3ccccc3)c3[nH]c4ccccc4c3C[C@H]2C1=O)NO | 25.7% (inactive) | 91.5% (inactive) | 46.1% (inactive) | 38.7% (inactive) | 47.1% (inactive) | 20.9% (inactive) | 85.8% (inactive) | 65.2% (inactive) |
| O=C(/C=C1\C=CN(CCCCCCF)c2ccccc21)n1ccc2ccccc21 | 82% (inactive) | 103% (inactive) | 108% (inactive) | 104% (inactive) | 88.4% (inactive) | 84.8% (inactive) | 107% (inactive) | 100% (inactive) |
| CCN(CC)c1ccc2cc(C(=O)NCCOCCOCCOCCn3cc(CCC(=O)Nc4ccc(C(=O)c5ccc(NC(=O)OC(C)(C)C)cc5)cc4)nn3)c(=O)oc2c1 | -8.51% (active) | 26.4% (inactive) | 62.4% (inactive) | 82.1% (inactive) | 44.1% (inactive) | 36.3% (inactive) | 96.8% (inactive) | 36.6% (inactive) |
| O=S(=O)(NC1CC2CCC1C2)c1ccc2c(c1)C(=NO)c1cc(S(=O)(=O)NC3CC4CCC3C4)ccc1-2 (centres undefined) | -0.508% (active) | 31.7% (inactive) | 27.1% (inactive) | -63.4% (active) | 25.3% (inactive) | 20.3% (inactive) | 38.9% (inactive) | 45.9% (inactive) |
| Cc1ccccc1/C=C/c1nn2c(-c3ccoc3C)nnc2s1 | 90.5% (inactive) | 111% (inactive) | 96.3% (inactive) | 104% (inactive) | 83.9% (inactive) | 106% (inactive) | 108% (inactive) | 105% (inactive) |
| CCCCCc1ccc(S(=O)(=O)N(C(C)=O)c2cccc(-c3csc(N(CCN4CCN(C)CC4)C(C)=O)n3)c2)cc1 | 50.4% (inactive) | 91.3% (inactive) | -73% (active) | -26.5% (active) | -66.2% (active) | -66.2% (active) | -81.2% (active) | 27.4% (inactive) |
| CCNC(=O)Oc1ccc(/C(=C(/C)c2ccccc2)c2ccc(OCCN3CCCC3)cc2)cc1 | 51.8% (inactive) | 70.4% (inactive) | 81.6% (inactive) | 80.3% (inactive) | 26.9% (inactive) | 38.3% (inactive) | 93.4% (inactive) | 81.8% (inactive) |

From PubChem BioAssay (NCI)
